Results reported in PubChem BioAssay (NCI).
The panel holds about 83,000 compounds, 20% with a hit somewhere; the sample as a whole holds those more often.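 Method: cells in 96-well plates; compound added at one concentration; 48 h incubation; percent growth measured; values under 10 scored active.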 A number with no mark means an inactive call. Activity calls are given as the source filed them.

Assays:
Assay in all cases: NCI-60 one-dose screen, 48 h (100 = growth as untreated, 0 = no growth, -100 = all killed)
Details in all cases: 10 µM unless noted
HCT-15 colon = tested on: HCT-15 colon
HT29 colon = tested on: HT29 colon
SNB-75 CNS = tested on: SNB-75 CNS
SNB-19 CNS = tested on: SNB-19 CNS
U251 CNS = tested on: U251 CNS
PC-3 prostate = tested on: PC-3 prostate
SK-MEL-5 melanoma = tested on: SK-MEL-5 melanoma
UACC-62 melanoma = tested on: UACC-62 melanoma
LOX IMVI melanoma = tested on: LOX IMVI melanoma
SK-MEL-28 melanoma = tested on: SK-MEL-28 melanoma

Row | Compound | growth (HCT-15 colon) | growth (HT29 colon) | growth (SNB-75 CNS) | growth (SNB-19 CNS) | growth (U251 CNS) | growth (PC-3 prostate) | growth (SK-MEL-5 melanoma) | growth (UACC-62 melanoma) | growth (LOX IMVI melanoma) | growth (SK-MEL-28 melanoma)
1 | CCCc1cc(=O)oc2c3c(c4c(c12)OC(C)(C)C=C4)O[C@@H](C)[C@H](C)C3=O | 98.1% | 41% | 87.7% | 93.6% | 65.7% | 40.7% | 32.1% | 66% | 81.2% | –
2 | NC(N)=N/N=C/CO | 106% | 98.4% | 89.9% | 111% | 105% | 91.2% | 102% | 113% | 93.1% | 106%
3 | CS(=O)(=O)c1ccc(-c2[nH]c3ccc(F)cc3c2/C=N/O)cc1 | 98.4% | 93.7% | 69.2% | 103% | 91.2% | 79.4% | 103% | 91.2% | 95.3% | 108%
4 | CC(=O)Nc1ccc(C(=O)/C=C/c2ccccc2)cc1 | 77.3% | 44.6% | 75.9% | 80.5% | 76.3% | 84.3% | 91.5% | 90% | 61.8% | 93.4%
5 | O=S(=O)(NCCNc1cc(-c2c(-c3cccc(O)c3)nc3sccn23)ccn1)c1ccc(Br)cc1 | 44.8% | 51% | 26.3% | 66.1% | 64.6% | 49.8% | 25.2% | 56.8% | 61.6% | 84.9%
6 | COc1ccc(-c2nc3ncccn3c2/C=C/C(=O)c2cc(OC)c(OC)c(OC)c2)cc1 | 9.73% (active) | 6.11% (active) | 9.26% (active) | 10.9% | -16.8% (active) | 19% | -83.2% (active) | -17% (active) | 0.0444% (active) | -47.4% (active)
7 | N#Cc1c(-c2ccccc2)nc(SCC2CO2)nc1N1CCOCC1 (stereo not drawn) | 74.2% | 74% | 34.1% | 60.9% | 75.3% | 36.1% | 84.9% | 51.9% | 76.6% | 64.7%
8 | CC[C@]1(O)C[C@H]2CN(CCc3c([nH]c4ccccc34)[C@@](C(=O)OC)(c3cc4c(cc3OC)N(C=O)[C@H]3[C@@](O)(C(=O)OC)[C@H](OC(C)=O)[C@]5(CC)C=CCN6CC[C@]43[C@@H]65)C2)C1 | 10.9% | -3.03% (active) | 15.7% | 10.1% | 24.2% | 18.3% | -73.5% (active) | 23.9% | 28.8% | –
9 | O=S(=O)(Cc1ccccc1)c1nc2ccccc2s1 | 33.3% | 25.6% | 90% | 97.1% | 92.1% | 79.5% | 67.4% | 71.1% | 10.8% | 93.8%
10 | CC(C)OC(=O)NNC(=O)c1ccncc1 | 101% | 110% | 91% | 105% | 98.1% | 104% | 114% | 94% | 101% | 110%
11 | Cc1ccc(Nc2ccc(Nc3ccc(C)cc3S(=O)(=O)O)c3c2C(=O)c2ccccc2C3=O)c(S(=O)(=O)O)c1 | 103% | 98.4% | 85.3% | 108% | 107% | 83% | 102% | 97.3% | 102% | 107%
12 | CN1CCN(CCCOc2ccc3nc(Nc4cc(Cl)cc(Cl)c4)ccc3c2)CC1 | -87.6% (active) | -94.4% (active) | -94.5% (active) | -76.2% (active) | -87.5% (active) | -57.8% (active) | -94.9% (active) | -81.5% (active) | -94.4% (active) | -87.2% (active)
13 | CS(=O)(=O)c1ccc(N/N=C/c2c(-c3ccc(S(C)(=O)=O)cc3)[nH]c3ccc(F)cc23)cc1 | 62.7% | 21.8% | 38.8% | 26.1% | 11.2% | 33.9% | -35.4% (active) | 25.7% | 3.68% (active) | 14.7%
14 | Cc1nc(Nc2ccc(S(=O)(=O)Nc3cc(C)on3)cc2)c2ccccc2n1 | 99.1% | 98.6% | 83.2% | 110% | 101% | 96.9% | 99.7% | 98.2% | 102% | 110%
15 | CCNCCNc1cc(-c2cccc(C(F)(F)F)c2)c(C#N)c2nc3ccccc3n12 | -91.4% (active) | -82.5% (active) | -89.3% (active) | -20.3% (active) | -88.7% (active) | -59% (active) | -96.1% (active) | -68.6% (active) | -85.7% (active) | -81.9% (active)
16 | CNC1(C#N)CCN(Cc2ccccc2)CC1 | 104% | 102% | 81.5% | 99.8% | 108% | 97.6% | 116% | 92.5% | 102% | 136%
17 | CCNCCNc1cc(-c2ccc(F)cc2)c(C#N)c2nc3ccccc3n12 | 23.8% | 16.6% | 48.4% | 79.3% | 17.1% | 42.1% | -62.9% (active) | 12.7% | -77.4% (active) | -91% (active)
18 | Clc1ccc(/C=C/c2nc(Nc3ccc(Cl)cc3)c3ccccc3n2)cc1 | 99% | 112% | 93.6% | 100% | 100% | 99.2% | 96.9% | 93.2% | 97.1% | 117%
19 | COc1cc2oc3cc(C)oc(=O)c3c2cc1OC | 91.9% | 91.5% | 103% | 86.8% | 102% | 98.4% | 95.1% | 90.9% | 103% | 115%
20 | COc1cc(NC(=O)c2cc(O)c(CC=C(C)C)c(O)c2)cc2c1O[C@]1(C)CC[C@@H](O)C(C)(C)[C@H]1C2 | 34.3% | 5.24% (active) | -7.48% (active) | 44.9% | 13.4% | 21.5% | -20.3% (active) | -13.3% (active) | 12.7% | 18.8%
21 | CN(C)CCN1C(=O)c2cccc3c(-c4ccc(-c5nc6c7ccccc7c7ccccc7c6[nH]5)cc4)ccc(c23)C1=O | 102% | 81.1% | 117% | 110% | 95.5% | 87.9% | 101% | 112% | 58% | 114%
22 | COc1ccc(OC)c(Nc2nc3nonc3nc2Nc2cc(OC)ccc2OC)c1 | 73.5% | 42.6% | 18.7% | 76.1% | 11.5% | 79.4% | 12% | 47% | 34.3% | 58.1%
23 | CCC(O)(C(c1ccccc1)c1ccccn1)C(c1ccccc1)c1ccccn1 (stereo not drawn) | 103% | 102% | 99.4% | 108% | 107% | 97.4% | 106% | 113% | 98% | 107%
24 | c1ccc2c(c1)ncn2-c1nc2ccccc2n2c1nc1ccccc12 | 43.1% | 40.9% | 81.3% | 86.8% | 87.6% | 72.4% | 55.8% | 77.3% | 79.1% | 107%
25 | O=C1c2ccccc2C2(c3ccc(O)cc3)c3ccccc3Oc3cccc1c32 (stereo not drawn) | 25.9% | 7.07% (active) | 42.2% | 35.6% | 15.5% | 21.6% | 16.9% | 30.8% | 28.3% | 51.9%
26 | COc1ccc(-c2c(N)n[nH]c2-c2ccccc2O)cc1OC | 115% | 112% | 92.2% | 89.1% | 99.6% | 82.7% | 87.8% | 99% | 96.6% | 103%
27 | Clc1ccc(-c2nnc(-c3ccco3)o2)cc1 | 112% | 105% | 89.1% | 90.6% | 98.7% | 96.7% | 108% | 93.9% | 97.8% | 125%
